BoNT A protease – BoNT/A light chain protease inhibitors, primary screen, biochemical, flow cytometry, MLPCN library; multiplex microsphere protease substrate cleavage; inhibition, % at 10 µM; 360,000 tested, 0.17% active; AID 588499, 2011; also: plate controls were buffer without enzyme for full effect and enzyme alone for no effect
MazEF act – activators of E. coli MazEF toxin-antitoxin RNase, primary screen, biochemical, fluorescence, uHTS. FAM/BHQ RNA-DNA oligo cleavage fluorescence, 5 h. activation, % at 20 µM. 350,000 tested, 0.32% active. AID 504720, 2011; in the data active = activation above about 50%
Autofluor counter – flagged as autofluorescent in microsphere protease counterscreen; compound autofluorescence counterscreen, microsphere flow cytometry; active compounds read high; fluorescence intensity (test concentration not listed); 360,000 tested, 3.1% active; AID 624483; in the data active = fluorescence intensity above about 16000; inconclusive = no clear call, values can overlap the other calls
Anthrax LF prot – Bacillus anthracis LF protease inhibitors, primary screen, biochemical, multiplex microsphere, MLPCN library; inhibition, % at 10 µM; 360,000 tested, 0.12% active; Lethal factor (Bacillus anthracis), P15917; multiplex microsphere protease cleavage assay; AID 588501, 2011; also: plate controls were buffer without enzyme for full effect and enzyme alone for no effect
Target sequence (P15917 whole entry, looked up): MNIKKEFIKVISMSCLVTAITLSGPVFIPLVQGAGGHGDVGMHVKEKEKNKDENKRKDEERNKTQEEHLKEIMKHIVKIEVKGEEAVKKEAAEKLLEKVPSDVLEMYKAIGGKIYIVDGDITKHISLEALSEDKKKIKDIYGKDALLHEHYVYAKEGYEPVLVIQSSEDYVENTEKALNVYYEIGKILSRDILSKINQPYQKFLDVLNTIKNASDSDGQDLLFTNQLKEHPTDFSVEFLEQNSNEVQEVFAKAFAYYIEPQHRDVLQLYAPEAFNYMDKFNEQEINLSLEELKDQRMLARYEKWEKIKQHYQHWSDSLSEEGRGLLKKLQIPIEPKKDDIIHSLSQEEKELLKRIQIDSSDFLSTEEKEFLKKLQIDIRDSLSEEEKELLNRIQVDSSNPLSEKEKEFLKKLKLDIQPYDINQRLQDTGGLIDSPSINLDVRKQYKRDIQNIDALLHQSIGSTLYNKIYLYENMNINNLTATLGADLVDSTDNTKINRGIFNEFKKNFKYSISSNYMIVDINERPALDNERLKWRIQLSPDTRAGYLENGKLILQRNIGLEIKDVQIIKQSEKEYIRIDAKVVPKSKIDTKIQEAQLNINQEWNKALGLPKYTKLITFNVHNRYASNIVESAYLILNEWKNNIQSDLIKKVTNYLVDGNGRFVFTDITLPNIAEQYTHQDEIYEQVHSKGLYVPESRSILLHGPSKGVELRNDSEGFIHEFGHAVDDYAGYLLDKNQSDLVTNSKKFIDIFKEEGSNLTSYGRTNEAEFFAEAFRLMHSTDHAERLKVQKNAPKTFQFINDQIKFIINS
BoNT F protease – BoNT/F light chain protease inhibitors, primary screen, biochemical, flow cytometry, MLPCN library; Multiplex microsphere protease cleavage assay; inhibition, % at 10 µM; 360,000 tested, 0.22% active; AID 588497, 2011; in the data active = inhibition above about 35%, passing the limit was not always enough; inconclusive = no clear call, values can overlap the other calls; also: plate controls were buffer without enzyme for full effect and enzyme alone for no effect
Numbers without * were called inactive. An excerpt weighted towards active compounds, which were near 3.7% of everything screened. Rule as the data show it, unless noted: active = inhibition above about 30%; inconclusive = no clear call, values can overlap the other calls; inactive = below that.

For O=C(c1cccs1)N1CCN(Cc2ccccc2)CC1 the results were BoNT A protease -1.3, MazEF act 1.5, Autofluor counter 2040, Anthrax LF prot 0.8 and BoNT F protease -10.0.
COCCN1C(=O)/C(=C/c2ccc(N3CCCC3)cc2)SC1=S was read as BoNT A protease 15.1, MazEF act 317.8*, Autofluor counter 18513*, Anthrax LF prot 9.1 and BoNT F protease 4.3.
For Cc1ccc(NC(=O)c2cc(S(=O)(=O)N3CCC4(CC3)OCCO4)ccc2F)cc1 the results were BoNT A protease 3.1, MazEF act 9.7, Autofluor counter 22105*, Anthrax LF prot 0.4 and BoNT F protease 5.4.
`O=C(CSc1nnc2n1CCCN2C(=S)Nc1ccc(Cl)cc1)c1ccccc1` gave BoNT A protease 3.8, MazEF act -19.6, Autofluor counter 20424*, Anthrax LF prot 0.0 and BoNT F protease 6.3.
Screening Cn1c(-c2ccc3c(c2)OCO3)cnc1N returned BoNT A protease 1.7, MazEF act 2.4, Autofluor counter 19330*, Anthrax LF prot -3.5 and BoNT F protease -9.2.
For S=C(Nc1ccc2nsnc2c1)NC1CCCCC1 the results were BoNT A protease 20.1, MazEF act 3.6, Autofluor counter 2378, Anthrax LF prot 6.1 and BoNT F protease -3.8.
`CC(=O)Nc1cccc(-c2ccnc3c2CC(C(=O)NCc2ccc(F)c(F)c2)O3)c1` (stereo not given) gave BoNT A protease 0.6, Autofluor counter 2754, Anthrax LF prot -1.6 and BoNT F protease -2.1.
For Cc1cccc(OCC(=O)N(Cc2ccco2)C2CCS(=O)(=O)C2)c1C (stereo not given) the results were BoNT A protease -0.6, MazEF act -10.8, Autofluor counter 5834, Anthrax LF prot -3.6 and BoNT F protease -6.8.
Screening Cc1c(P(=S)(c2ccccc2)c2ccccc2)[n+]2ccccc2n1C/C=C/c1ccccc1 returned BoNT A protease -0.2, Autofluor counter 3996, Anthrax LF prot -0.1 and BoNT F protease -5.7.
Screening Cc1ccc(S(=O)(=O)N(CC(=O)N2CCC(C)CC2)c2cccc(C)c2)cc1 returned BoNT A protease 1.3, MazEF act -0.9, Autofluor counter 20718*, Anthrax LF prot -10.5 and BoNT F protease -1.5.
For CCOc1cc(C2C(C(=O)OC)=CN(Cc3ccc(Cl)cc3)C=C2C(=O)OC)ccc1O the results were BoNT A protease 3.5, MazEF act 1.7, Autofluor counter 3776, Anthrax LF prot -7.5 and BoNT F protease 48.0*.
`COc1ccc(OC)c(NC(=O)Nc2nc(C(N)c3ccccc3Cl)cs2)c1` (stereo not given) gave BoNT A protease -0.1, Autofluor counter 2836, Anthrax LF prot -12.2 and BoNT F protease -15.9.
For Cc1cccc(OCCNC(=O)c2ccc(Cl)c(S(=O)(=O)NCc3cccnc3)c2)c1 the results were BoNT A protease 0.2, MazEF act -5.2, Autofluor counter 3933, Anthrax LF prot 2.9 and BoNT F protease -1.6.
Cc1ccc(/C=N\NC(=O)c2ccc3c(c2)OCO3)o1 was read as MazEF act 1.4.
Screening CCCN(CCO)Cc1cccc(Cl)c1 returned BoNT A protease -1.1, MazEF act 0.0, Autofluor counter 16966*, Anthrax LF prot 1.6 and BoNT F protease -2.3.
`Cc1cc(C)c(NC(=O)CSc2nc3ccc(N4C(=O)c5ccccc5C4=O)cc3s2)c(C)c1` gave BoNT A protease 0.8, MazEF act 11.8, Autofluor counter 3959, Anthrax LF prot 7.8 and BoNT F protease -0.3.
CCC1(CC)C(=O)NC(=NCCc2c[nH]c3ccccc23)NC1=O was read as BoNT A protease -2.3, MazEF act 2.9, Autofluor counter 17043*, Anthrax LF prot -1.7 and BoNT F protease -8.3.
Cc1cccc(C)c1-n1nnnc1C(c1ccnc2ccccc12)N1CCOCC1 (stereo not given) was read as BoNT A protease 0.3, Autofluor counter 5892, Anthrax LF prot -6.6 and BoNT F protease 0.9.
For CCCN1C(=O)c2ccc(C(=O)NCc3ccco3)cc2C1=O the results were BoNT A protease inconclusive, MazEF act -15.6, Autofluor counter 23188*, Anthrax LF prot -3.2 and BoNT F protease 0.6.
For CCOc1cc(/C=C(\C#N)c2[nH]nc(N)c2C#N)ccc1O the results were BoNT A protease -1.8, MazEF act 5.8, Autofluor counter 23984*, Anthrax LF prot 0.5 and BoNT F protease -5.3.
Cc1ccnc(N2C(=O)OC(C)(C)C2(C)O)c1 (stereo not given) was read as BoNT A protease -0.1, MazEF act 2.6, Autofluor counter 16787*, Anthrax LF prot 0.5 and BoNT F protease -0.9.
For COC(=O)c1cc(NC(=O)CCc2c(C)nc3ncnn3c2C)cc(C(=O)OC)c1 the results were BoNT A protease -3.8, MazEF act -5.4, Autofluor counter 17830*, Anthrax LF prot -0.1 and BoNT F protease -6.4.
`COc1ccc(S(=O)(=O)N2CCN(C(=O)c3cccnc3)CC2)cc1OC` gave BoNT A protease 0.9, MazEF act 6.0, Autofluor counter 3565, Anthrax LF prot 10.1 and BoNT F protease -1.7.
`COc1ccc(NC(=O)CN(C)S(=O)(=O)c2ccccc2)c([N+](=O)[O-])c1` gave BoNT A protease 0.1, MazEF act 262.9*, Autofluor counter 10806, Anthrax LF prot -5.7 and BoNT F protease 4.1.
For Cc1cccc(C)c1NC(=O)Cn1c(=O)n(CCC(=O)NCc2ccco2)c(=O)c2sccc21 the results were BoNT A protease -1.8, MazEF act -0.6, Autofluor counter 20666*, Anthrax LF prot -2.8 and BoNT F protease -4.2.
Screening Cc1[nH]c2ccccc2c1/C=N/NC(=S)NC(C)C returned BoNT A protease 59.2*, MazEF act -1.1, Autofluor counter 7206, Anthrax LF prot 12.8 and BoNT F protease -51.4.
Screening CCCCN1CC[C@@H]2C=CC[C@H](C(=O)OC)[C@@H]2C1=O returned BoNT A protease -0.4, MazEF act 79.7*, Autofluor counter 3896, Anthrax LF prot -5.7 and BoNT F protease -1.2.
Screening CN(c1ccc(C(=O)NCc2ccc3c(c2)OCO3)cc1)S(=O)(=O)c1ccccc1 returned BoNT A protease -1.9, MazEF act 0.6, Autofluor counter 4881, Anthrax LF prot 0.9 and BoNT F protease -5.9.
`O=C1CCCC(O)=C1C1C2=C(CCCC2=O)Oc2ccccc21` (stereo not given) gave BoNT A protease inconclusive, MazEF act -1.7, Autofluor counter 21293*, Anthrax LF prot -1.0 and BoNT F protease 4.7.
`COc1ccccc1N1CCN(Cc2ccccc2Cl)CC1` gave BoNT A protease -3.4, MazEF act -0.9, Autofluor counter 23767*, Anthrax LF prot -8.7 and BoNT F protease -6.7.
